BAZ2B inh: BAZ2B (human) inhibition | AlphaScreen BAZ2B-H3K14Ac peptide displacement | Potency, µM (titrated, usually from 114 µM), actives largely listed as inhibitors | AID 504333 | 4.4% of 360,000 active; also: nearly all actives have a fitted effect of over 60% in size
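BAZ2B (50 nM) with biotin-H3(5-23)K14Ac peptide (50 nM) in PBS pH 7.4, 0.01% Tween-20, preformed 30 min, then compound 30 min at room temperature; top concentration 110uM. AlphaScreen streptavidin donor/nickel chelate acceptor beads (10 ug/mL final), 20 min dark, signal read.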
JMJD2A Tudor: JMJD2A Tudor domain (human) inhibition | 4.4% of 390,000 active | AlphaScreen JMJD2A-Tudor / H3K4me3 peptide binding | Potency, µM (doses to about 114 µM), actives largely listed as inhibitors | AID 504339; also: nearly all actives have a fitted effect of over 50% in size
Target sequence (O75164 whole entry, looked up, the tested form may be a part): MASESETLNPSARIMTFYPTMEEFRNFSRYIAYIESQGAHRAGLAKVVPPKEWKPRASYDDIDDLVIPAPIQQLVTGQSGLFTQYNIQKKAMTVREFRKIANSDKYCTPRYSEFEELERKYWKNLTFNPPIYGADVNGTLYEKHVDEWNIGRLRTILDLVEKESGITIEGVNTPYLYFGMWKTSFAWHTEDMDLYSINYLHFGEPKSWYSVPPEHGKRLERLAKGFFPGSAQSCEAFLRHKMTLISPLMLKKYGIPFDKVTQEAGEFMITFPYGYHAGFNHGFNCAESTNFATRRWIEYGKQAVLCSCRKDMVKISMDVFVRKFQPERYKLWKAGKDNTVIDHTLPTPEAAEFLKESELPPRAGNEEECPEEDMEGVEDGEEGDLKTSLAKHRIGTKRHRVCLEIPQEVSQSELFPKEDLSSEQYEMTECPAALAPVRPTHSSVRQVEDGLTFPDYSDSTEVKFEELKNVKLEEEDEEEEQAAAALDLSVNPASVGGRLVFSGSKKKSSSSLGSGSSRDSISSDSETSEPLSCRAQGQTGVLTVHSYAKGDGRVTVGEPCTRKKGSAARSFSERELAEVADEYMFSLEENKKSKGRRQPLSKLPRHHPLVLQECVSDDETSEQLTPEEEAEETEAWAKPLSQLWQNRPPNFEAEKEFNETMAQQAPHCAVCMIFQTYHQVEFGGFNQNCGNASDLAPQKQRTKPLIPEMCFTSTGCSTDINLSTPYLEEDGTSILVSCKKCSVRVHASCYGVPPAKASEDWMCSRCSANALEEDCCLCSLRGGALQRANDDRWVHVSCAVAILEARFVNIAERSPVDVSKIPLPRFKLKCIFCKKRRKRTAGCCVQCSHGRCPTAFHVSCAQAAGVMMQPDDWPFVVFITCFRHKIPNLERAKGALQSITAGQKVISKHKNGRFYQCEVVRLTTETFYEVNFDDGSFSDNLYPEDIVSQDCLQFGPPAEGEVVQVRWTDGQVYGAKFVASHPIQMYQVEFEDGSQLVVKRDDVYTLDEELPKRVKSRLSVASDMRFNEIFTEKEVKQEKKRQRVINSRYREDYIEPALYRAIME
PLK1 PBD inh: inhibitors of human PLK1 polo-box domain binding; P53350; Plk1 PBD binding of FITC phosphopeptide, fluorescence polarization; Potency, µM, most hits filed as inhibitors; 2.8% of 360,000 active; also: series mostly up to about 57 µM; nearly all actives have a fitted effect of over 65% in size
VDR inh: blocks the human vitamin D receptor; P11473; VDR-SRC2-3 peptide fluorescence polarization, 2 h; Potency, µM, most hits filed as inhibitors; 0.93% of 400,000 active
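Fluorescence polarization assay of small-molecule disruption of VDR binding to coregulator peptide SRC2-3. Compounds and controls pin-transferred, then read after 2 h incubation at ambient room temperature.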
HP1b binding inh: HP1-beta chromodomain-methylated histone interaction inhibition; P83916; AlphaScreen HP1-beta / biotin-H3K9me3 peptide binding; Potency, µM (top dose mostly 114 µM), actives largely listed as inhibitors; 0.56% of 390,000 active; also: nearly all actives have a fitted effect of over 70% in size
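Compound inhibition of the preformed complex between 50 nM HP1-beta and 50 nM biotinylated H3K9me3 peptide was read by AlphaScreen. Buffer was PBS pH 7.4 with 0.01% Tween-20. Incubations ran 30 min at room temperature, with 10 ug/mL donor/acceptor beads.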
G9a block: G9a (human) methyltransferase inhibition | G9a H3K9 monomethylation, AlphaScreen, 2 h | AID 504332 | Potency, µM (series often up to 102 µM), usual class: inhibitors | 8.8% of 350,000 active; also: nearly all actives have a fitted effect of over 75% in size
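Chemiluminescent proximity detection of H3K9 monomethylation, read after 10 min bead incubation in the dark. Reaction: 20 nM G9a, 500 nM biotin-H3K9 peptide, 20 uM SAM cofactor, 2 h, room temperature, following 15 min enzyme-compound preincubation.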
Numbers stand for hits; 0 = inactive; ? = inconclusive; - = no result shown; [ ] = remark or other dose. Compounds with a hit are over-represented: about 11% of the library has one in this group of screens. Calls follow the shape of the dose curve; as a rule, active = well fitted curve in the direction sought with a large enough effect; inconclusive = small, poorly fitted or top-dose-only effect, or another doubt; inactive = no such curve, though single readings can be large; an effect the other way counts as inactive or inconclusive.

SMILES	BAZ2B inh	JMJD2A Tudor	PLK1 PBD inh	VDR inh	HP1b binding inh	G9a block
O=C(CC(C(=O)O)P(=O)(c1ccccc1)c1ccccc1)c1ccccc1 (stereo not drawn)	0	0	0	0	0	0
COCC1CCN(C(=O)c2cc(COc3ccc(C)c(C)c3)on2)C1 (stereo not drawn)	0	0	0	0	0	?
Cc1cc(/C=C2/C(=O)N(C)C(=S)N2C)c(C)n1C1CC1	?	?	0	0	0	79µM
C=CCn1c(C)cc(C(=O)CN2C(=O)NC3(CCCc4ccccc43)C2=O)c1C (stereo not drawn)	?	?	0	0	?	44.7µM
CC(=O)c1[nH]c(C)c(C(=O)N2CCCC(Nc3cccc(F)c3)C2)c1C (stereo not drawn)	0	0	0	0	0	0
O=C(Cc1c(F)cccc1Cl)Nc1cc(S(=O)(=O)N2CCOCC2)ccc1N1CCCC1	-	0	0	0	0	-
C#CCOCCOCCOCCNc1nc(N2CCN(C(=O)[C@H]([C@@H](C)CC)n3cc([C@@H](N)CO)nn3)CC2)nc(N2CCN(C(=O)[C@H](Cc3ccc(O)cc3)n3cc([C@@H](N)CC(C)C)nn3)CC2)n1	32µM	56µM	0	0	0	?
COc1ccc(C(=O)Nc2cc(C)c(NC(=O)c3ccccn3)cn2)cc1	0	0	0	0	0	45µM
O=[N+]([O-])c1ccc(Sc2ccccn2)nc1	0	0	0	0	0	45µM
CCN(Cc1ccccc1)C(=O)CCc1c(C)nc2c(c(C)nn2-c2ccc(C)c(C)c2)c1C	0	0	-	0	0	0
COc1ccc(Cn2c(O)cc(=O)[nH]c2=O)cc1	0	0	?	0	0	10µM
O=C(NCCNC1CCN(Cc2ccccc2)CC1)c1cccs1	?	-	-	-	-	1.8µM
S=c1[nH]c(-c2ccccc2)cn1/N=C/c1cccc2ccccc12	?	?	0	0	0	0
CSCC[C@H](NC(=O)[C@H](CC(C)C)N(C)C(=O)[C@@H]1CCCN1C(=O)[C@H](Cc1ccccc1)NC(=O)[C@H](Cc1ccccc1)NC(=O)CCC(C)N)C(=O)O (stereo partly drawn)	-	-	-	0	-	-
Cc1c(C(=O)N2CCN(c3ccccc3)CC2)oc2c1C(=O)CC(C)(C)C2	0	0	0	0	0	0
Cc1noc(C)c1COC(=O)c1ccc2c(c1)S(=O)(=O)c1ccccc1C2=O	?	0	0	0	0	32µM
COc1ccc(N2CSC3=C(C#N)C(c4cccs4)CC(=O)N3C2)cc1 (stereo not drawn)	50µM	0	0	0	0	2.8µM
COc1cc(NC(=O)C(NC(=O)C2CCC(C)CC2)C(C)C)cc(OC)c1OC (stereo not drawn)	0	0	-	0	0	0
COc1cc([N+](=O)[O-])cc(/C=N/NC(=O)C(C)Nc2cccc3ccccc23)c1O (stereo not drawn)	44.7µM	?	0	0	0	44.7µM
Oc1c(C(c2ccccc2)N2CCc3ccccc3C2)sc2ncnn12 (stereo not drawn)	0	32µM	?	0	?	4µM
C/C(CC(=O)Nc1ccc(N(C)C)cc1)=N\NC(=O)c1ccc(Cl)cc1Cl	?	?	0	0	0	0
CCC(=O)N1c2ccccc2NC2=C(C(=O)CCC2)C1c1ccc(N(C)C)cc1 (stereo not drawn)	0	0	0	0	0	50µM
Cc1cc(C(F)F)n2nc(C(=O)Nc3sc4c(c3C#N)CCC4)nc2n1	?	0	26.7µM	0	?	50.1µM
Cc1cc2nc3c(=O)n(C4CCCCC4)c(=O)[nH]c3nc2cc1N	0	0	3µM	?	0	1.3µM
CCNC(=S)/N=C(\N)Nc1nc(C)c2cc(C)ccc2n1	11µM	?	0	0	0	?
SMILES	BAZ2B inh	JMJD2A Tudor	PLK1 PBD inh	VDR inh	HP1b binding inh	G9a block
COc1ccc(C2=CC(c3c(C)nn(-c4ccccc4)c3Cl)n3nnnc3N2)cc1OC (stereo not drawn)	0	?	0	0	0	45µM
COc1ccc(C/C(C)=N/NC(=S)Nc2ccc(Cl)cc2)cc1	0	0	0	0	0	7.08µM
FC(F)(F)c1ccccc1-c1cncnc1-n1ccnc1	-	-	-	0	-	0[0.501 µM]
O=C(/C=C/c1ccc2c(c1)OCCCO2)c1ccc2ccccc2c1O	10µM	28µM	0	0	25µM	11µM
O=C(COC(=O)CCc1nc2ccccc2s1)Nc1ncc(Cl)cc1Cl	?	0	0	0	0	44.7µM
O=C1c2cccnc2C(Nc2cccc(F)c2)N1Cc1ccco1 (stereo not drawn)	0	0	0	0	0	25µM
Cc1sc2nc3n(c(=O)c2c1C)CCCCC3	0	0	0	0	0	0
CC1CCCCC1NC(=O)c1cc2ccccc2o1 (stereo not drawn)	0	0	29.9µM	0	0	?
CCOC(=O)N1CCC(N2C(=O)c3ccccc3C2Nc2cc(OC)c(OC)c(OC)c2)CC1 (stereo not drawn)	0	0	0	0	0	?
Clc1ccc(CNc2ccc(N3CCN(Cc4ccccc4)CC3)cc2)cc1	5.6µM	11µM	0	0	18µM	10µM
O=C(NNC(=O)c1cccc(C(F)(F)F)c1)c1ccncc1	?	0	0	0	0	25µM
COC(=O)/C=C1\OC(c2ccccc2)=CC1=O	?	-	-	-	-	3.98µM
CCN(CC)c1ccc(/C=N/N2CCN(Cc3ccccc3)CC2)cc1	14µM	22µM	0	0	?	10µM
CCCCN(CCCC)C(=O)c1nsnc1-c1ccccc1O	0	0	0	0	0	0[2.33 µM]
Cc1nn(-c2ccccc2)c(OC(=O)c2ccccc2)c1S(=O)(=O)c1ccccc1	0	0	-	0	0	?
O=C(NCCO)c1ccc(-c2ccc3nncn3c2)cc1	-	-	0	-	-	-
Cc1ccc(C(C(=O)Nc2ccc3c(c2)OCO3)N(C)C(=O)Cc2c[nH]c3ccccc23)cc1 (stereo not drawn)	?	?	0	0	0	40µM
COc1ccccc1-c1cncnc1Nc1ccc(F)cc1	-	-	-	0	-	-
CCc1ccc(-n2nc(CO)c(C(=O)NCc3ccccc3Cl)n2)cc1	0	0	-	0	0	0
CCCc1nnc(NC(=O)c2cc(=O)c3ccccc3o2)s1	0	0	-	0	0	0
Cc1n[nH]c(C)c1S(=O)(=O)N(CC(=O)NC(C)c1ccccc1)c1ccc(C(C)C)cc1 (stereo not drawn)	-	0	-	0	0	0
Cc1cc(-c2n[nH]c(=S)n2/N=C/C=C/c2ccccc2)n[nH]1	?	10µM	0	0	?	1.4µM
CCOc1ccccc1NC(=O)N1CCC(NC(=O)c2cccc(C)c2)CC1	0	0	0	0	0	32µM
Cc1cn([C@H]2C[C@H](O)[C@@H](CNCc3ccc(Oc4cc(-n5cccn5)ncn4)cc3)O2)c(=O)[nH]c1=O	-	-	0	-	-	-
CN(CC(=O)Nc1ccc([N+](=O)[O-])cc1Br)Cc1c(F)cccc1Cl	0	?	27µM	0	0	?
CCCCNc1c(-c2cccc(-c3cc(C(C)=O)cs3)c2)nc2ccc(C)cn12	35µM	25µM	0	0	0	0[2.33 µM]
C#CCSC1=C(C#N)C(c2cccs2)C(C(=O)OCC)=C(C)N1 (stereo not drawn)	0	0	0	0	0	0[12.7 µM]
CC1CCCC/C1=N\NC(=S)NCCc1ccccc1 (stereo not drawn)	?	?	0	0	0	?

Source: PubChem BioAssay
